Assay results from PubChem BioAssay (NCATS).
Unmarked numbers belong to inactive results. Results filed as inconclusive are left out. Calls of active or inactive are those of the source. Unless noted, calls follow the shape of the dose curve; as a rule, active = well fitted curve in the direction sought with a large enough effect; inconclusive = small, poorly fitted or top-dose-only effect, or another doubt; inactive = no such curve, though single readings can be large; an effect the other way counts as inactive or inconclusive.

Key:
[1] = target: Lysosomal acid glucosylceramidase (Homo sapiens) (UniProt P04062); assay: Glucocerebrosidase-p2 (AID 348; in the data active = potency below about 10 µM; also: potency is read from the fitted curve at half-maximal effect); details: purified GBA, blue fluorogenic substrate, 40 min
Chain of Lysosomal acid glucosylceramidase (Homo sapiens) (P04062 whole entry, looked up): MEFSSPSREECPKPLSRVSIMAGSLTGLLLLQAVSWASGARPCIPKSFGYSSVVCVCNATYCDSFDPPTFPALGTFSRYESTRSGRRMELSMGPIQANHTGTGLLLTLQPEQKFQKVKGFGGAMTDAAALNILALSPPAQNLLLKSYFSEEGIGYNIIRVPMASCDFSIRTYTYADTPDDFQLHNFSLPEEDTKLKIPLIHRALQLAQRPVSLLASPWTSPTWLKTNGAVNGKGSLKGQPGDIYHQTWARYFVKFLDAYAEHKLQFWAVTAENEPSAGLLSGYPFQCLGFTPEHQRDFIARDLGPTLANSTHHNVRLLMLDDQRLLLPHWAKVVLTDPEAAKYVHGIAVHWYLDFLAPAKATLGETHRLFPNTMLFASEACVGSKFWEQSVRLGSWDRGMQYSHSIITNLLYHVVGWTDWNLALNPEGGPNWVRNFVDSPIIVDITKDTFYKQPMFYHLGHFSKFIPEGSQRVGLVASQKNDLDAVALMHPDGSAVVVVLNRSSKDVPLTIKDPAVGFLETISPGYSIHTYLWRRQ
Procedure, shortened: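 Compounds titrated from 0.6 nM upwards against 0.2 nM enzyme in pH 5.9 citric acid/KH2PO4, taurocholate, tween-20; blue fluorogenic substrate 80 uM, 40 min room temperature, stopped and read Ex 365/Em 440 for AC50.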

[2] = AP1 Signaling Pathway (AID 357; active = well fitted curve in either direction with a large enough effect, not every such curve was filed as active;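 also: ME-180 reporter cells stimulated with EGF at its EC50 level; % is scaled to controls: 0 for no effect and ±100 for the full control effect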); details: ME-180 AP-1-bla reporter, EGF-induced, beta-lactamase ratio, 5 h; at 7.69 µM (top of the series) unless noted
Procedure, shortened: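 Titration-series screen for positive or negative modulators of EC50 EGF-induced signaling in ME-180 cells carrying an AP-1-driven beta-lactamase reporter. After 5 hours at 37 degrees Celsius, CCF4 460nm/530nm emission ratio gave %Activity; AC50 values derived.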

[3] = NFAT Signaling Pathway (AID 444; active = well fitted curve in either direction with a large enough effect, not every such curve was filed as active;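 also: carbachol stimulus at about its EC50 of 1 µM final; % is scaled to controls: 0 for no effect and ±100 for the full control effect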); details: Jurkat NFAT-bla M1, carbachol, beta-lactamase ratio, 5 h; at 7.69 µM (top of the series) unless noted
Procedure, shortened: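 Jurkat cells carrying an NFAT-driven β-lactamase reporter and co-transfected muscarinic M1 receptor were treated with compound plus carbachol (1 uM final, an EC50 level) for 5 h at 37 °C. CCF4 loading followed for 1 h at RT; 460/530 nm ratio gave %activity.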

[4] = Stat Signaling Pathway (AID 446; active = well fitted curve in either direction with a large enough effect, not every such curve was filed as active;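 also: ME-180 cervical cancer cells given 40 pM IL-6 alongside compound; SIE-controlled beta-lactamase reporter measured as 460/530 nm FRET emission ratio; % is scaled to controls: 0 for no effect and ±100 for the full control effect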); details: ME-180 SIE beta-lactamase reporter, IL-6 stimulated, 5 h; at 7.69 µM (top of the series) unless noted
Procedure, shortened: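 ME-180 cells carrying a SIE-driven beta-lactamase reporter are stimulated with 40 pM IL-6 for 5 h at 37C in the presence of compound. The 460/530 nm FRET substrate ratio is read after 2.5 h at RT. Data are normalised to 300 pM IL-6 and to 125 nM JAK inhibitor controls.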

[5] = target: Glucocorticoid receptor (Homo sapiens) (UniProt P04150); assay: GR-GFP Redistribution (AID 450;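 active = compounds whose dose series gives a full or clear partial fitted curve of increased nuclear translocation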; also: potency is read from the fitted curve at half-maximal effect); details: U2OS GR-GFP nuclear translocation, laser cytometry, 2 h
Chain of Glucocorticoid receptor (Homo sapiens) (P04150 whole entry, looked up, the tested form may be a part): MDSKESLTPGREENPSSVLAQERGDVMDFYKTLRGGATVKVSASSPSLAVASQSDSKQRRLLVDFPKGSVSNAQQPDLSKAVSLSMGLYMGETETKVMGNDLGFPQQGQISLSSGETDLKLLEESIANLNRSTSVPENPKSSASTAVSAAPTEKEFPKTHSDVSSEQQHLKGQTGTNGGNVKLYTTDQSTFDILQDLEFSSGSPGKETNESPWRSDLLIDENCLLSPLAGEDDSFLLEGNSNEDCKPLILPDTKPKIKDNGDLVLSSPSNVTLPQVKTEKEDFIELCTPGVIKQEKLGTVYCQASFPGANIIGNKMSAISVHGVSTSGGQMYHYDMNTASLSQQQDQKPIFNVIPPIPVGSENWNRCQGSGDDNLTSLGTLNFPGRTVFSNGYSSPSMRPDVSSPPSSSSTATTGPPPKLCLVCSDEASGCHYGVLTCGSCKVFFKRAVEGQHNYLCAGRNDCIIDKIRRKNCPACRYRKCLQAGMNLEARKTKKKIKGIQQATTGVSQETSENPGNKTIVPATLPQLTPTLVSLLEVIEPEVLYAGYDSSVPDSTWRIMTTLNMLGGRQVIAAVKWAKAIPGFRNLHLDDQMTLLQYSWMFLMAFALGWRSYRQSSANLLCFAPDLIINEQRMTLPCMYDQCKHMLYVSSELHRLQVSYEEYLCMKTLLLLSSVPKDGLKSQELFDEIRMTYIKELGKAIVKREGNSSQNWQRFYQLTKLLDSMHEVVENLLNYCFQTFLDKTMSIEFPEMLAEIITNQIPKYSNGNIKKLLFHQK

[6] = target: Glucocorticoid receptor (Homo sapiens) (UniProt P04150); assay: GR-EFC Redistribution (AID 451; calls by dose curve; also: potency is read from the fitted curve at half-maximal effect); details: CHO-K1 GR-EFC translocation, beta-gal luminescence, 2 h
Procedure, shortened: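 CHO-K1 cells stably expressing nuclear-localized β-gal enzyme acceptor and GR fused C-terminally to the enzyme donor fragment; ligand-driven nuclear translocation restores β-gal by complementation. Compounds titrated up to 46 uM final, 2 h at 37 °C; luminescence read.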

[7] = target: Mitogen-activated protein kinase 10 (Mus musculus) (UniProt Q61831); assay: JNK3 AlphaScreen Assay (AID 530; active = well fitted curve in either direction with a large enough effect, not every such curve was filed as active;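 also: kinase came from lysate of stimulated human HepG2 cells; signal reports phosphorylation of biotinylated GST-cJun 1-79 at Ser73 with 10 µM ATP; % is scaled to controls: 0 for no effect and ±100 for the full control effect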); details: JNK3 lysate, c-Jun phosphorylation; series mostly up to 57.1 µM
Procedure, shortened: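 Inhibitors reduce antibody binding to phosphorylated biotin-cJun, lowering AlphaScreen luminescence. Lysates from HepG2 cells pre-activated by IL-1beta plus TNF-alpha supplied JNK3; compounds were titrated.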

[8] = target: 3',5'-cyclic-AMP phosphodiesterase 4B (Homo sapiens) (UniProt Q07343); assay: qHTS Assay for Inhibitors of PDE-IV (AID 607; active = well fitted activation curve with a large enough effect in the main read-out, with a control signal flat, not every such curve was filed as active; also: % of control where 0% means no effect); details: HEK293 ACTOne CNG channel cells, membrane potential fluorescence; series mostly up to 22.9 µM
Chain of 3',5'-cyclic-AMP phosphodiesterase 4B (Homo sapiens) (Q07343 whole entry, looked up): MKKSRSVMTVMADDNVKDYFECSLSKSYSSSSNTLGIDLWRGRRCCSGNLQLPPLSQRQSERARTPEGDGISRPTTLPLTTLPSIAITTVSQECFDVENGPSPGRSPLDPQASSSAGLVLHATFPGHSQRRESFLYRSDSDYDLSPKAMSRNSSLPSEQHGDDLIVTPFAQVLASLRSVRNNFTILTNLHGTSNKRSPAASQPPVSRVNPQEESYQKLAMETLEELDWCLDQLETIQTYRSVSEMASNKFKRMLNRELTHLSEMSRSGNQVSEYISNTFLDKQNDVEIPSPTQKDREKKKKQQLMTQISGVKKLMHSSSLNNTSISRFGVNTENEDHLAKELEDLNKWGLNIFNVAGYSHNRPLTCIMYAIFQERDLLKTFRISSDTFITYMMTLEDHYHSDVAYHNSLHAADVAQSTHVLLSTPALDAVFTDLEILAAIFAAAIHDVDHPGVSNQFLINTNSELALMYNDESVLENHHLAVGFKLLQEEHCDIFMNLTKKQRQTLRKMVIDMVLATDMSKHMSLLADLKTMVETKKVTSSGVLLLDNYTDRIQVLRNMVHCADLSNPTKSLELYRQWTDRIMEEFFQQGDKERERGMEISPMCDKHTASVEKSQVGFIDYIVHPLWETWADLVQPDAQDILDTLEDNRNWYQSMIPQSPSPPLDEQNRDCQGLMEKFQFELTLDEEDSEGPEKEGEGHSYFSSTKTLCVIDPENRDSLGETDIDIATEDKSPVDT
Procedure, shortened: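 HEK293 ACTOne cells with CNG channel (1000/well), endogenous PDE4; membrane potential dye, compounds up to 22.9 uM final. Fluorescence Ex 535/Em 590; RO 20-1724 (100 uM final) as reference.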

[9] = qHTS Assay for Identification of Small Molecule Agonists for Hypoxia Response Element Signaling Pathway (AID 914; active = well fitted activation curve with a large enough effect in the signal ratio, with a control signal flat, not every such curve was filed as active; the % refers to the signal ratio; also: % of control where 0% means no effect); details: ME-180 (cervical carcinoma) HRE-bla reporter, beta-lactamase ratio, CoCl2, 17 h; activation: hits give high values
Procedure, shortened: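 Cells were plated overnight, pin-dosed with compound in a titration series, co-stimulated with EC50 CoCl2 and incubated 17 hours at 37 degrees Celsius. CCF4 substrate was then loaded, and AC50 values came from the 460nm/530nm ratio.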

[10] = target: Dual specificity protein kinase CLK4 (Homo sapiens) (UniProt Q9HAZ1); assay: qHTS Assay for Inhibitors of CDC-like Kinase 4 (Kinase-Glo Assay) (AID 1770); details: recombinant Clk4, Kinase-Glo ATP depletion luminescence; series mostly up to 66.7 µM; also: potency is read from the fitted curve at half-maximal effect; nearly all actives have a fitted effect of over 65% in size
Chain of Dual specificity protein kinase CLK4 (Homo sapiens) (Q9HAZ1 whole entry, looked up): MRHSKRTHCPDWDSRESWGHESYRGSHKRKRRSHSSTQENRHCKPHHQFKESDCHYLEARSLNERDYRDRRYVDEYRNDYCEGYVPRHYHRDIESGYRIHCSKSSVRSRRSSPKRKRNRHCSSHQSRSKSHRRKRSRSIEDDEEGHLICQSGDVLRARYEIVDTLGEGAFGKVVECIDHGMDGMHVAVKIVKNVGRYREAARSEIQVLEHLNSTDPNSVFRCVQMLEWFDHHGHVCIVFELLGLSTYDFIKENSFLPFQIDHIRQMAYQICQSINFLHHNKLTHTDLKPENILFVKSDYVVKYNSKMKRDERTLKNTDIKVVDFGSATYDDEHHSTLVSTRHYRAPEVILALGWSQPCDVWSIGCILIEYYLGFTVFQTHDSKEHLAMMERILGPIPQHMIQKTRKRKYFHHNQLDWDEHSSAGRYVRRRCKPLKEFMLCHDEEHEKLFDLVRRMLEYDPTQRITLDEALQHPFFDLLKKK
Procedure, shortened: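 Readout: Kinase-Glo luminescence from ATP left after a 4.5 h room-temperature reaction of 25 nM Clk4 with 100 uM RS peptide and 1 uM ATP (final). Buffer: 25 mM Tris pH 7.5, 10 mM MgCl2.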

[11] = target: Dual specificity protein kinase CLK4 (Homo sapiens) (UniProt Q9HAZ1); assay: qHTS Assay for Inhibitors of CDC-like Kinase 4 (ADP-Glo Assay) (AID 1771); details: recombinant CLK4, ADP-Glo luminescence; series mostly up to 80 µM; also: potency is read from the fitted curve at half-maximal effect; nearly all actives have a fitted effect of over 70% in size
Procedure, shortened: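 Luminescence from ADP-Glo reports ADP produced by 25 nM Clk4 acting on 100 uM RS repeat peptide with 1 uM ATP over 1 hr at room temperature; residual ATP is depleted before ADP is converted to ATP for detection.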

[12] = target: Ubiquitin carboxyl-terminal hydrolase 1 (Homo sapiens) (UniProt O94782); assay: Inhibitors of USP1/UAF1: Pilot qHTS (AID 504865); details: purified USP1/UAF1, Ub-rhodamine cleavage fluorescence; series mostly up to 54.9 µM; also: nearly all actives have a fitted effect of over 35% in size; also: potency is read from the fitted curve at half-maximal effect
Chain of Ubiquitin carboxyl-terminal hydrolase 1 (Homo sapiens) (O94782 whole entry, looked up): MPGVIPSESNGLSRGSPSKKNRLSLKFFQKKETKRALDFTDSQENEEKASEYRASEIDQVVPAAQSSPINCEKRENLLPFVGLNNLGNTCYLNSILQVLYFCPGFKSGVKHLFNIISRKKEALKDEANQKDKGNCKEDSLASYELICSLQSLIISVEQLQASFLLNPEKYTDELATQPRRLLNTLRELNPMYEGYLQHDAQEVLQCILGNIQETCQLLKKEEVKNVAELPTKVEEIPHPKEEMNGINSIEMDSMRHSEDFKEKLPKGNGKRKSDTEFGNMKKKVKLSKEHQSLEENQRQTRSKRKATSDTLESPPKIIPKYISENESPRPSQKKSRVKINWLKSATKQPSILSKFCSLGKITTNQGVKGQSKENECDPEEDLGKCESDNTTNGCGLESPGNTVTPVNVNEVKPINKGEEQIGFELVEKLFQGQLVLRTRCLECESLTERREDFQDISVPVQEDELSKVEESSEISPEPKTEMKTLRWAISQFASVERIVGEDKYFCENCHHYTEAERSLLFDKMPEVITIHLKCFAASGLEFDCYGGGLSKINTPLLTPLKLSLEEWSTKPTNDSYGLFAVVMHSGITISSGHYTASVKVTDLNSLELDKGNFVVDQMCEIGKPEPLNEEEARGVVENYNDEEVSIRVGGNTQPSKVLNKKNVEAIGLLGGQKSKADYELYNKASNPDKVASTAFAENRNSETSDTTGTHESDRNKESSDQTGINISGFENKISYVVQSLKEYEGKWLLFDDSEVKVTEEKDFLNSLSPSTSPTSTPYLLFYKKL
Procedure, shortened: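 1nM USP1/UAF1 + cpd, 15 min RT; start w/ Ub-Rho 150nM final; kinetic FL 480/540 nm, 6 reads q60 s. Buffer 50mM HEPES pH 7.8, 0.5mM EDTA, 1mM TCEP, 0.01% Tween-20, 0.1 mg/ml BSA.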

[13] = Primary qHTS for small molecule stabilizers of the endoplasmic reticulum resident proteome: Secreted ER Calcium Modulated Protein (SERCaMP) assay (AID 1508630); details: SH-SY5Y GLuc-SERCaMP (Gaussia luciferase released on ER calcium loss) secretion, thapsigargin, luminescence; series mostly up to 38.4 µM; also: % is scaled to controls: 0 for no effect and ±100 for the full control effect
Procedure, shortened: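 GLuc-SERCaMP-expressing SH-SY5Y cells, pretreated 16 h with compound, are challenged with thapsigargin to empty ER calcium stores; after 4 h, coelenterazine is added directly to the medium and luminescence is imaged.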

[14] = target: Cytochrome P450 1A2 (Homo sapiens) (UniProt P05177); assay: p450-cyp1a2 (AID 410; calls by dose curve; also: potency is read from the fitted curve at half-maximal effect); details: recombinant CYP1A2, luciferin-ME demethylation, luminescence; series mostly up to 57 µM
Chain of Cytochrome P450 1A2 (Homo sapiens) (P05177 whole entry, looked up): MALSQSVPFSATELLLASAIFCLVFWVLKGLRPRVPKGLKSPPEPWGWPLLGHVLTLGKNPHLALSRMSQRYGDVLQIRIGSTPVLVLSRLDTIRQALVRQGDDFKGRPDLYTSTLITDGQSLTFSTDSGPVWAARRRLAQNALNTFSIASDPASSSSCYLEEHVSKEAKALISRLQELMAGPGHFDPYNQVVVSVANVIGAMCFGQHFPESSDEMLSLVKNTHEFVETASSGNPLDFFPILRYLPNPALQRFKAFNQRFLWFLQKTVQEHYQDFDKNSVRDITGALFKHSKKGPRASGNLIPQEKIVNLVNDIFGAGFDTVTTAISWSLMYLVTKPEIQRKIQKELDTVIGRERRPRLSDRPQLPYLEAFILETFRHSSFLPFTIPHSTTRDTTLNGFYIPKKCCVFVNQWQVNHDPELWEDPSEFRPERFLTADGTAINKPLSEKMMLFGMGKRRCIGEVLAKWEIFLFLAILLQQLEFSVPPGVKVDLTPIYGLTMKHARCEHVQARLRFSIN
Procedure, shortened: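 Luminescent readout of luciferin formed from Luciferin-ME by human CYP1A2; data normalized against complete inhibition by 57 uM furafylline. Enzyme 20nM, substrate 100uM at Km, 100mM KPO4 buffer, 60 min reaction at room temperature.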

[15] = target: Cytochrome P450 3A4 (Homo sapiens) (UniProt P08684); assay: qHTS Assay for Activators of Cytochrome P450 3A4 (AID 885); details: recombinant CYP3A4, Luciferin-PPXE luminescence, 60 min; series mostly up to 57.1 µM; also: nearly all actives have a fitted effect of over 65% in size
Chain of Cytochrome P450 3A4 (Homo sapiens) (P08684 whole entry, looked up): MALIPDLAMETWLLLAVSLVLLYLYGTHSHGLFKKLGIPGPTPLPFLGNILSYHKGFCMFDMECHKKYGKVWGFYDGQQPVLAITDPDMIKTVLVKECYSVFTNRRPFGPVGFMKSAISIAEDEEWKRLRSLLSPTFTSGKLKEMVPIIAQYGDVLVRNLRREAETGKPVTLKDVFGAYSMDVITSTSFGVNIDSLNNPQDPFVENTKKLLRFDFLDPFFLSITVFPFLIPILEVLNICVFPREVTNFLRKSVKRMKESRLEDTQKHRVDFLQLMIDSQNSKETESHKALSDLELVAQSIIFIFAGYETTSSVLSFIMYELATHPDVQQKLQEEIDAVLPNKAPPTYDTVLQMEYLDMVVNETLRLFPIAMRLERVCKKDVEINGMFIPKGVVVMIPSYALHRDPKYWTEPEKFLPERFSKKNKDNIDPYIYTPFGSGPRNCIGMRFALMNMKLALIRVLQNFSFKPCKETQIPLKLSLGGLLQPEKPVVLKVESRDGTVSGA
Procedure, shortened: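 Human CYP3A4 (20 nM) with Luciferin-PPXE at 25 uM (its KM) in 200 mM KPO4; 10 min compound preincubation, then NADPH regeneration and 60 min reaction at RT. Luciferin read by luminescence; normalized to 57 uM ketoconazole full inhibition.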

[16] = target: Cytochrome P450 3A4 (Homo sapiens) (UniProt P08684); assay: qHTS Assay for Inhibitors and Substrates of Cytochrome P450 3A4 (AID 884); details: recombinant CYP3A4, Luciferin-PPXE luminescence; series mostly up to 57.1 µM; also: potency is read from the fitted curve at half-maximal effect; nearly all actives have a fitted effect of over 50% in size
Procedure, shortened: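 20 nM human CYP3A4 with 25 uM Luciferin-PPXE (at KM) in 200 mM KPO4, preincubated 10 min with compound; NADPH regeneration started a 60 min RT reaction. Luciferin detected by luminescence, normalized to 57 uM ketoconazole as full inhibition.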

Row | SMILES | Potency [1] | activity change, negative = inhibition [2] [%] | activity change, negative = inhibition [3] [%] | activity, negative = inhibition [4] [%] | Potency [5] [µM] | Potency [6] [µM] | Potency [7] | Potency [8] | activation [9] [%] | Potency [10] | Potency [11] | Potency [12] | outcome [13] | Potency [14] | Potency [15] | Potency [16]
1 | FC(F)(F)c1ccccc1-c1nc(-n2ccnc2)c2ccccc2n1 | > 11.4 µM | 9.46 | 3.74 | -3.35 | > 46 | > 46 | inactive | inactive | 2.67 | 15.8 µM (active) | 17.8 µM (active) | inactive | inactive | – | – | –
2 | CN(C)C(=O)c1ccc(-c2cc(NCc3cccs3)ncn2)cc1 | > 11.4 µM | -17.2 | 3.58 | 5.59 | > 46 | > 46 | inactive | – | – | 20 µM (active) | 22.4 µM (active) | inactive | inactive | – | – | –
3 | Cc1cnc(CNc2ccnc(-c3cccnc3)n2)cn1 | > 11.4 µM | 16.6 | – | 13.3 | > 46 | > 46 | inactive | inactive | – | 15.8 µM (active) | 15.8 µM (active) | inactive | inactive | 7.94 µM (active) | inactive | –
4 | FC(F)(F)c1ccccc1-c1nc(NC2CC2)c2ccccc2n1 | 6.53 µM (active) | 3.67 | 8.57 | 8.2 | > 46 | > 46 | inactive | – | – | 14.1 µM (active) | 14.1 µM (active) | inactive | inactive | 0.398 µM (active) | inactive | 3.16 µM (active)
5 | FC(F)(F)c1ccccc1-c1nccc(-n2ccnc2)n1 | > 11.4 µM | -7.77 | 2.35 | 0.859 | > 46 | > 46 | inactive | – | – | 15.8 µM (active) | 25.1 µM (active) | inactive | inactive | – | – | –
6 | Cc1cccc(CNc2cc(-c3ccccc3Cl)ncn2)c1 | > 11.4 µM | 13.1 | -3.92 | 0.338 | > 46 | > 46 | inactive | inactive | – | 28.2 µM (active) | 28.2 µM (active) | – | inactive | 3.16 µM (active) | inactive | –
7 | COc1ccc2[nH]cc(CCNc3cc(-c4ccccc4Cl)ncn3)c2c1 | > 11.4 µM | 0.747 | 9.26 | -11.7 | > 46 | > 46 | inactive | inactive | – | 12.6 µM (active) | 12.6 µM (active) | 20 µM (active) | inactive | – | – | –
